In PubChem BioAssay (EPA / NIEHS):
Active and inactive are the calls of the source. How the source made its calls: active means hit-call score of the fitted dose curve at least 0.9, where 1 is the maximum; inactive means score below 0.9.

Read-out: BCL2L11 (gene 10018)
Experiment: LTEA_HepaRG_BCL2L11: Life Technologies and Expression Analysis (LTEA) Assay for Bcl-2 (BCL2L11) gene using HepaRG (AID 2283473)
Conditions: mRNA level, 48 h; actives raise or lower the signal
Summary of the method: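 Differentiated human HepaRG cells were exposed 48 h in serum-free induction medium to eight half-log concentrations up to 100 uM in 0.5% DMSO, in duplicate. BCL2L11 mRNA was quantified by TaqMan qRT-PCR, normalized to ACTB, GAPDH and POLR2A; induction or repression fitted versus DMSO.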

SMILES | AC50 | outcome
CN(C)CCCN1c2ccccc2Sc2ccc(Cl)cc21 | 72.8 µM (active) | –
c1ccc2occc2c1 | – | inactive
NC(=Nc1ccccc1)Nc1ccccc1 | – | inactive
CCN(CC)CCOc1ccc(C(=C(Cl)c2ccccc2)c2ccccc2)cc1 | 76.5 µM (active) | –
NCCOCCOCCN | – | inactive
Oc1ccccc1O | – | inactive
CCc1nc(N)nc(N)c1-c1ccc(Cl)cc1 | – | inactive
Cc1cc(SC2=C(O)C[C@@](CCc3ccc(N)cc3)(C(C)C)OC2=O)c(C(C)(C)C)cc1CO | – | inactive
CCCCC(CC)CO (centres undefined) | – | inactive
Nc1nc(Cl)nc2c1ncn2[C@H]1C[C@H](O)[C@@H](CO)O1 | – | inactive
O=C(O)CC(O)(CC(=O)O)C(=O)O | – | inactive
O=C(NS(=O)(=O)/C=C/c1cccs1)c1ccc(F)cc1Br | – | inactive
CC(COCC(C)OC(=O)c1ccccc1)OC(=O)c1ccccc1 (centres undefined) | – | inactive
C#CC(O)C(CC)CCCC (centres undefined) | – | inactive
CSc1ccc(Oc2ccc(S(N)(=O)=O)cc2CN(C)C)cc1C | – | inactive
CCCCOC(=O)CCCCC(=O)OCCCC | – | inactive
N[C@@H](Cc1c[nH]c2ccccc12)C(=O)O | – | inactive
CCCCC(CC)COP(=O)(OCC(CC)CCCC)OCC(CC)CCCC (centres undefined) | – | inactive
CC(N)=O | – | inactive
O=C1CCCCC1 | – | inactive
O=NO | – | inactive
Cc1cc(Cc2ccc(N)c(C)c2)ccc1N | – | inactive
CCCCCCCCCCCCCCOS(=O)(=O)O | – | inactive
Nc1nc(=S)c2[nH]cnc2[nH]1 | – | inactive
COc1ccc(OC(F)(F)F)cc1CN[C@H]1CCCN[C@H]1c1ccccc1 | 84.5 µM (active) | –
CC(=O)S[C@H](C(=O)N[C@H]1Cc2ccccc2[C@H]2CCC[C@@H](C(=O)O)N2C1=O)C(C)C | – | inactive
CC(=O)OCC(COC(C)=O)OC(C)=O | – | inactive
O=C1O[C@H]([C@H](O)CO)C(O)=C1O | – | inactive
CC(=O)OC1CC(C)OC(C)O1 (centres undefined) | – | inactive

Read-out: Apolipoprotein A-V (APOA5) gene, APOA5 (gene 116519)
Experiment: LTEA_HepaRG_APOA5: Life Technologies and Expression Analysis (LTEA) Assay for Apolipoprotein A-V (APOA5) gene using HepaRG (AID 2283474)
Conditions: mRNA level, 48 h; actives raise or lower the signal
Summary of the method: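 Differentiated HepaRG cells in serum-free induction medium, exposed 48 h in duplicate to eight half-log concentrations topping at 100 uM (0.5% DMSO). APOA5 mRNA by Fluidigm TaqMan qRT-PCR, normalized to ACTB, GAPDH and POLR2A; bidirectional fit versus DMSO.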

SMILES | AC50 | outcome
CN(C)CCCN1c2ccccc2Sc2ccc(Cl)cc21 | 85.8 µM (active) | –
c1ccc2occc2c1 | – | inactive
NC(=Nc1ccccc1)Nc1ccccc1 | – | inactive
CCN(CC)CCOc1ccc(C(=C(Cl)c2ccccc2)c2ccccc2)cc1 | – | inactive
NCCOCCOCCN | – | inactive
Oc1ccccc1O | – | inactive
CCc1nc(N)nc(N)c1-c1ccc(Cl)cc1 | – | inactive
Cc1cc(SC2=C(O)C[C@@](CCc3ccc(N)cc3)(C(C)C)OC2=O)c(C(C)(C)C)cc1CO | – | inactive
CCCCC(CC)CO (centres undefined) | – | inactive
Nc1nc(Cl)nc2c1ncn2[C@H]1C[C@H](O)[C@@H](CO)O1 | 1.12 µM (active) | –
O=C(O)CC(O)(CC(=O)O)C(=O)O | – | inactive
O=C(NS(=O)(=O)/C=C/c1cccs1)c1ccc(F)cc1Br | – | inactive
CC(COCC(C)OC(=O)c1ccccc1)OC(=O)c1ccccc1 (centres undefined) | – | inactive
Cc1cn([C@H]2C=C[C@@H](CO)O2)c(=O)[nH]c1=O | – | inactive
C#CC(O)C(CC)CCCC (centres undefined) | – | inactive
CSc1ccc(Oc2ccc(S(N)(=O)=O)cc2CN(C)C)cc1C | – | inactive
CCCCOC(=O)CCCCC(=O)OCCCC | – | inactive
N[C@@H](Cc1c[nH]c2ccccc12)C(=O)O | – | inactive
CCCCC(CC)COP(=O)(OCC(CC)CCCC)OCC(CC)CCCC (centres undefined) | – | inactive
CC(N)=O | – | inactive
O=C1CCCCC1 | – | inactive
O=NO | – | inactive
Cc1cc(Cc2ccc(N)c(C)c2)ccc1N | – | inactive
CCCCCCCCCCCCCCOS(=O)(=O)O | – | inactive
Nc1nc(=S)c2[nH]cnc2[nH]1 | 3.48 µM (active) | –
COc1ccc(OC(F)(F)F)cc1CN[C@H]1CCCN[C@H]1c1ccccc1 | – | inactive
CC(=O)S[C@H](C(=O)N[C@H]1Cc2ccccc2[C@H]2CCC[C@@H](C(=O)O)N2C1=O)C(C)C | – | inactive
CC(=O)OCC(COC(C)=O)OC(C)=O | – | inactive
O=C1O[C@H]([C@H](O)CO)C(O)=C1O | – | inactive
CC(=O)OC1CC(C)OC(C)O1 (centres undefined) | – | inactive
